From PubChem BioAssay AID1839 (Johns Hopkins Ion Channel Center, 2009) come the findings set out here.

SMILES strings stand for the structures. In all, about 2,400 compounds went through this assay and about 220 (9.2%) were called active.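 Rule for the calls: active = signal change above the mean of dofetilide-free buffer controls plus 3 SD, so a positive margin; inactive = the rest.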 The entries come from a sample that favours actives as a whole.

The assay is described as follows: thallium signal changes without hERG – cell-based, CHO-K1 parental line, FluxOR thallium flux, counter-screen for hERG block protection project, confirmation (AID 1839).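 Note: compounds applied alone with no dofetilide to cells lacking hERG.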 As to conditions: CHO-K1 parental cells, FluxOR thallium flux fluorescence; at 10 µM.
For the molecule `COc1cc(NC(=O)CCCOc2ccc(Cl)cc2Cl)c(C(=O)O)cc1OC`, the signal change vs control minus 3*SD hit threshold (margin above threshold, higher = more increase) was -17.7% (inactive).
To `Cc1cccc(OCC(=O)NC2CCCc3ccccc32)c1C` (stereo not drawn) belongs -39.9% (inactive); to `CC1CN(S(=O)(=O)c2ccc(-c3nc4ccccc4s3)cc2)CC(C)O1` (stereo not drawn), -8.4% (inactive).
Next, `CCCCNC(=O)c1onc(CSc2nc3ccccc3[nH]2)c1C(=O)NCCCC`: -27.7% (inactive).
Consider `COc1ccc(NC(=O)C2CC3CCC2C3)c(OC)c1` (stereo not drawn), for which the signal change vs control minus 3*SD hit threshold (margin above threshold, higher = more increase) is -22.3% (inactive).
Take `COc1cccc(C=NCCCN=Cc2cccc(OC)c2O)c1O`: the signal change vs control minus 3*SD hit threshold (margin above threshold, higher = more increase) was 0.5% (active).
Consider `CN(Cc1ccccc1)C(=S)NC(=O)c1cccs1`, for which the signal change vs control minus 3*SD hit threshold (margin above threshold, higher = more increase) is -20.6% (inactive).
On to `CC(C)Nc1nc(SCC(N)=O)nc(N2CCOCC2)n1`, for which the signal change vs control minus 3*SD hit threshold (margin above threshold, higher = more increase) was -27.8% (inactive).
To `Cc1ccc(C(=O)N/N=C(/CC(=O)c2cccs2)C(F)(F)F)cc1` belongs -22.1% (inactive); to `O=C(NC(=S)N(CCO)Cc1ccccc1)c1cc(Br)ccc1Cl`, -12.2% (inactive); to `O=C(NC(=S)NC1CCCc2ccccc21)c1ccco1` (stereo not drawn), -14.2% (inactive).
Next, `Cc1sc2nc(CN3CCOCC3)[nH]c(=S)c2c1C`: 21.4% (active); `Cc1cc(C(=O)NNC2CC(=O)N(c3ccc4ccccc4c3)C2=O)c(C)o1` (stereo not drawn): -24.7% (inactive).
Take `CCCOc1ccc(OC(=O)c2ccc(Br)o2)cc1`: the signal change vs control minus 3*SD hit threshold (margin above threshold, higher = more increase) is -5.2% (inactive).
To `CCN(CC)c1ccc(NC(=S)NC(=O)c2ccco2)cc1` belongs -1.8% (inactive).
In the case of `Cc1ccccc1OC(=O)n1c(=S)oc2cc(Cl)ccc21`, the signal change vs control minus 3*SD hit threshold (margin above threshold, higher = more increase) was -25.4% (inactive).
Take `O=[N+]([O-])c1cccnc1Sc1n[nH]c(-c2ccc(Cl)cc2)n1`: the signal change vs control minus 3*SD hit threshold (margin above threshold, higher = more increase) is -19.6% (inactive).
Regarding `O=C(/C=C/c1ccccc1)c1cc(Br)ccc(=O)c1O`, the signal change vs control minus 3*SD hit threshold (margin above threshold, higher = more increase) was -22.9% (inactive).
Take `CCCc1cc(C(=O)NNC(=S)Nc2cccc(C)c2)cs1`: the signal change vs control minus 3*SD hit threshold (margin above threshold, higher = more increase) was -32.4% (inactive).
As for `CCOc1ccc(N(CC)C(=O)COc2cc(=O)n(C)c3ccccc23)cc1`, the signal change vs control minus 3*SD hit threshold (margin above threshold, higher = more increase) is -18.3% (inactive).
To `CC(=O)CSc1ncnc2sc3c(c12)CCC(C)C3` (stereo not drawn) belongs 49% (active); to `COc1ccc(OCC(=O)NNC(=O)C(=O)Nc2ccc(C)cc2)cc1`, -35.4% (inactive); to `O=c1c(-c2cccc3ccccc23)[n+]([O-])c2ccccc2n1O`, -12.8% (inactive).
`Oc1c(Cl)cc(Cl)cc1/C=N/c1ncn[nH]1`: the signal change vs control minus 3*SD hit threshold (margin above threshold, higher = more increase) was -9.1% (inactive).
For the molecule `COc1cccc(C=Nc2cc(C)cc(C)c2)c1O`, the signal change vs control minus 3*SD hit threshold (margin above threshold, higher = more increase) is -7.5% (inactive).
On to `Cc1c(C)c2ccc(OCC(=O)N[C@@H](Cc3ccccc3)C(=O)O)cc2oc1=O`, for which the signal change vs control minus 3*SD hit threshold (margin above threshold, higher = more increase) is -15.2% (inactive).
Consider `O=c1c2cccnc2[nH]c(=S)n1CCC1=CCCCC1`, for which the signal change vs control minus 3*SD hit threshold (margin above threshold, higher = more increase) was 14.4% (active).
For the molecule `Cc1ccc(-c2csc(=S)[nH]2)cc1`, the signal change vs control minus 3*SD hit threshold (margin above threshold, higher = more increase) is 59.2% (active).
For `CCC(C)c1ccccc1NC(=S)NC(=O)c1ccco1` (stereo not drawn), the signal change vs control minus 3*SD hit threshold (margin above threshold, higher = more increase) was 40% (active).
Take `Cc1cc(C)c(C(=O)c2ccc(C(=O)N3CCCCC3)cc2)c(C)c1`: the signal change vs control minus 3*SD hit threshold (margin above threshold, higher = more increase) is -37.3% (inactive).
Next, `COc1nnc(-c2ccc(C)c(S(=O)(=O)NC(C)(C)CO)c2)c2ccccc12`: -25.8% (inactive); `CC(/C=C1\SC(=S)N(c2ccc(C(=O)O)cc2)C1=O)=C\c1ccccc1`: -40.7% (inactive); `Cc1ccc(N/C=C/C(=O)c2cccs2)cc1`: -25.9% (inactive).
To `C=CCn1c(=S)[nH]c2cc(-c3ccccc3)sc2c1=O` belongs -25.2% (inactive); to `S=c1nc(Cc2ccc(Cl)cc2)[nH]c2ccccc12`, 7.6% (active).
As for `Cn1cc([N+](=O)[O-])c(C(=O)NCc2cc3cc(Cl)ccc3[nH]2)n1`, the signal change vs control minus 3*SD hit threshold (margin above threshold, higher = more increase) is -24.3% (inactive).
Next, `CCOC(=O)c1c(NS(C)(=O)=O)sc2c1CCC(C)C2` (stereo not drawn): -5.6% (inactive); `C/C(=N\NC(N)=S)c1cccnc1`: -29.6% (inactive); `O=C(O)c1ccc(N=NNc2cccc([N+](=O)[O-])c2)cc1`: -26.6% (inactive).
On to `O=C1c2ccccc2NC(c2ccc(Br)s2)N1O` (stereo not drawn), for which the signal change vs control minus 3*SD hit threshold (margin above threshold, higher = more increase) was 15.6% (active).
`O=C(/C=C/c1ccccc1)CC(=O)c1ccccc1O`: the signal change vs control minus 3*SD hit threshold (margin above threshold, higher = more increase) is -29.3% (inactive).
Regarding `CCOc1cc(N2CCOCC2)c(OCC)cc1NC(=O)Cc1ccccc1`, the signal change vs control minus 3*SD hit threshold (margin above threshold, higher = more increase) was -13.5% (inactive).
As to `Cc1nnc(SCc2cc(=O)oc3cc(O)ccc23)n1Cc1ccccc1`, the signal change vs control minus 3*SD hit threshold (margin above threshold, higher = more increase) is -27.2% (inactive).
To `Cc1ccc(O)c(Sc2cc(C)ccc2O)c1` belongs -41.7% (inactive); to `COC(=O)C1=NN(C(=O)c2ccc(C)cc2)C(O)(c2ccc(Cl)cc2)C1` (stereo not drawn), 46.4% (active); to `CC(C)(C)C(=O)NC(=S)N1CCOCC1`, -15.9% (inactive).
To `O=C(NNC(=S)NC(=O)c1sc2ccccc2c1Cl)c1ccc(Cl)cc1` belongs -22.6% (inactive); to `Oc1c(Cl)cc(Cl)cc1Sc1cc(Cl)cc(Cl)c1O`, 53.5% (active).
